Our source for the growth values is PubChem BioAssay (NCI).

Several values for one entry are separate records, joined by “and”; a condition that tells them apart may be missing. Equal entries are not always repeated. Compounds without any hit were thinned out: in the full panel of roughly 83,000, 20% have a hit.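 Negative percent growth values reflect cell death: -40 means 40% of the cells present at the start died, and -100 means all died.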 Activity calls are given as the source filed them. Rule for the calls: active = growth percent below 10; inactive = the rest.

Test systems include NCI-H23 lung; NCI-H226 lung; NCI-H322M lung; HOP-62 NSCLC; NCI-H460 lung; HOP-92 NSCLC; NCI-H522 lung; A549/ATCC NSCLC; 786-0 renal; COLO 205 colon; DU-145 prostate; K-562 leukemia; MALME-3M melanoma; MDA-MB-231 breast; RXF 393 renal; SF-268 CNS; SF-295 CNS; SF-539 CNS; UACC-257 melanoma.
Common to all, as to test: NCI-60 one-dose screen, 48 h (100 = growth as untreated, 0 = no growth, -100 = all killed)
Settings in all cases: 10 µM unless noted

As to `COc1cc(N=Nc2ccc(O)c3ncccc23)c2ncccc2c1`, the growth with NCI-H23 lung was 50.2% (inactive); in the assay with NCI-H226 lung it was 64.6% (inactive); with NCI-H322M lung, 55.9% (inactive); with HOP-62 NSCLC, 42.7% (inactive); in the assay with NCI-H460 lung, 17.4% (inactive); with HOP-92 NSCLC it was 32.4% (inactive). In addition, the growth is 15.9% (inactive) in the assay on NCI-H522 lung; 8.08% (active) in the assay on A549/ATCC NSCLC; 24.3% (inactive) in the assay with 786-0 renal; 52.4% (inactive) in the assay on COLO 205 colon; 31% (inactive) in the assay with DU-145 prostate; 10.9% (inactive) in the assay on K-562 leukemia. The growth was 35.5% (inactive) in the assay with MALME-3M melanoma; 37.3% (inactive) with MDA-MB-231 breast; 52.5% (inactive) in the assay on RXF 393 renal; 18.3% (inactive) with SF-268 CNS; 67.8% (inactive) in the assay with SF-295 CNS; 10.1% (inactive) with SF-539 CNS. Further, the growth in the assay on UACC-257 melanoma is 74.4% (inactive).

In the case of `OCCN1CCN(CC/C=C2\c3ccccc3Sc3ccc(Cl)cc32)CC1`, the growth in the assay with NCI-H23 lung is 50.7% (inactive) and 82.9% (inactive); with NCI-H226 lung, 88.2% (inactive) and 110% (inactive); in the assay with NCI-H322M lung, 83.1% (inactive); in the assay with HOP-62 NSCLC, -34.7% (active) and -66.1% (active); with NCI-H460 lung it was 2.77% (active) and -25% (active); with HOP-92 NSCLC it was 10.9% (inactive) and -12.9% (active). Besides, the growth with NCI-H522 lung was 37.9% (inactive) and 13.3% (inactive); with A549/ATCC NSCLC, 60% (inactive) and 38.2% (inactive); in the assay with 786-0 renal, 38.6% (inactive); with COLO 205 colon it was -75.6% (active) and -87.3% (active); in the assay with DU-145 prostate, 17.1% (inactive) and 65% (inactive); in the assay on K-562 leukemia, -90.8% (active) and -68.9% (active). The growth with MALME-3M melanoma is -53.2% (active); with MDA-MB-231 breast it was 29.3% (inactive) and 44.8% (inactive); with RXF 393 renal, 23.5% (inactive); with SF-268 CNS, 51.7% (inactive) and 46.6% (inactive); in the assay with SF-295 CNS, 47.6% (inactive) and 31% (inactive); in the assay with SF-539 CNS it was 31.8% (inactive) and 59.7% (inactive). In addition, the growth with UACC-257 melanoma was -83.9% (active) and -94.1% (active).

Turning to `O=S(=O)(O)c1ccc(N=Nc2ccc(N=Nc3cccc4ccccc34)c(S(=O)(=O)O)c2)cc1`, the growth is 91.5% (inactive) with NCI-H23 lung; 90.1% (inactive) in the assay on NCI-H226 lung; 102% (inactive) in the assay on NCI-H322M lung; 107% (inactive) in the assay with HOP-62 NSCLC; 98.9% (inactive) in the assay on NCI-H460 lung; 83.4% (inactive) in the assay with HOP-92 NSCLC. The growth in the assay on NCI-H522 lung was 103% (inactive); in the assay on A549/ATCC NSCLC, 109% (inactive); in the assay on 786-0 renal, 107% (inactive); in the assay on COLO 205 colon it was 100% (inactive); with DU-145 prostate, 109% (inactive); in the assay on K-562 leukemia, 104% (inactive). Besides, the growth in the assay on MALME-3M melanoma was 107% (inactive); in the assay on MDA-MB-231 breast, 80.3% (inactive); in the assay with RXF 393 renal, 119% (inactive); in the assay with SF-268 CNS it was 106% (inactive); in the assay on SF-295 CNS, 106% (inactive); with SF-539 CNS, 102% (inactive). Also, in the assay on UACC-257 melanoma, the growth is 107% (inactive).

Take `CCNC(=S)n1nc(SC)c(C(=O)OCC)c1N`: the growth in the assay with NCI-H23 lung is 93.3% (inactive); with NCI-H226 lung it was 91.9% (inactive); in the assay with NCI-H322M lung it was 91.8% (inactive); in the assay on HOP-62 NSCLC, 86.7% (inactive); in the assay with NCI-H460 lung it was 106% (inactive); in the assay with HOP-92 NSCLC it was 110% (inactive). The growth with NCI-H522 lung is 89.9% (inactive); in the assay with A549/ATCC NSCLC, 107% (inactive); with 786-0 renal it was 98.6% (inactive); in the assay on COLO 205 colon it was 107% (inactive); in the assay on DU-145 prostate, 102% (inactive); with K-562 leukemia, 85.5% (inactive). In addition, the growth with MALME-3M melanoma was 106% (inactive); with MDA-MB-231 breast it was 92.5% (inactive); in the assay on RXF 393 renal, 107% (inactive); in the assay with SF-268 CNS it was 92% (inactive); in the assay on SF-295 CNS it was 98.1% (inactive); in the assay on SF-539 CNS, 93.1% (inactive). In addition, the growth in the assay with UACC-257 melanoma is 120% (inactive).

Turning to `C=C(C)[C@@H]1CC[C@]2(C(=O)N3CCN(C)CC3)CC[C@]3(C)[C@H](CC[C@@H]4[C@@]5(C)CC(CCCNC(C)=O)(CCCNC(C)=O)[C@H](OC(C)=O)C(C)(C)[C@@H]5CC[C@]43C)[C@@H]12`, the growth is 98.2% (inactive) in the assay with NCI-H23 lung; 99.1% (inactive) with NCI-H226 lung; 105% (inactive) with NCI-H322M lung; 103% (inactive) in the assay on HOP-62 NSCLC; 99.5% (inactive) with NCI-H460 lung; 98.2% (inactive) in the assay on HOP-92 NSCLC. The growth with NCI-H522 lung is 96.3% (inactive); in the assay with A549/ATCC NSCLC, 102% (inactive); with 786-0 renal it was 99.8% (inactive); in the assay on COLO 205 colon it was 106% (inactive); in the assay with DU-145 prostate, 108% (inactive); in the assay on K-562 leukemia it was 81.1% (inactive). In addition, the growth in the assay with MALME-3M melanoma was 98% (inactive); with MDA-MB-231 breast it was 108% (inactive); with RXF 393 renal, 109% (inactive); in the assay with SF-268 CNS it was 98.9% (inactive); in the assay on SF-295 CNS, 99.4% (inactive); in the assay on SF-539 CNS, 101% (inactive). Further, the growth with UACC-257 melanoma was 109% (inactive).

Consider `N=C1/C(=C2\NC3C=CC=CC3S2)C(c2ccc(Cl)cc2)C2C(=O)N(c3ccccc3)C(=S)N12` (stereo not drawn), for which the growth was 97.4% (inactive) in the assay with NCI-H23 lung; 91.6% (inactive) in the assay with NCI-H226 lung; 101% (inactive) in the assay on NCI-H322M lung; 105% (inactive) in the assay on HOP-62 NSCLC; 107% (inactive) with NCI-H460 lung; 102% (inactive) with HOP-92 NSCLC. Moreover, the growth was 101% (inactive) with NCI-H522 lung; 100% (inactive) with A549/ATCC NSCLC; 101% (inactive) in the assay with 786-0 renal; 113% (inactive) with COLO 205 colon; 114% (inactive) with DU-145 prostate; 102% (inactive) in the assay on K-562 leukemia. Also, the growth is 100% (inactive) in the assay with MALME-3M melanoma; 102% (inactive) with MDA-MB-231 breast; 95.7% (inactive) with RXF 393 renal; 99.5% (inactive) in the assay on SF-268 CNS; 103% (inactive) in the assay with SF-295 CNS; 99.4% (inactive) in the assay on SF-539 CNS. The growth in the assay with UACC-257 melanoma is 107% (inactive).

In the case of `Nc1ncnc2c1C(c1ccc([N+](=O)[O-])cc1)c1sc3c(F)cccc3c1O2` (stereo not drawn), the growth with NCI-H23 lung is 86.8% (inactive); with NCI-H226 lung, 62.9% (inactive); with NCI-H322M lung, 93.6% (inactive); in the assay with HOP-62 NSCLC, 116% (inactive); with NCI-H460 lung it was 89.4% (inactive); in the assay with HOP-92 NSCLC it was 107% (inactive). For the same compound, the growth is 84.3% (inactive) in the assay on NCI-H522 lung; 99.9% (inactive) in the assay with A549/ATCC NSCLC; 103% (inactive) in the assay on 786-0 renal; 109% (inactive) in the assay with COLO 205 colon; 93.1% (inactive) in the assay with DU-145 prostate; 83.4% (inactive) with K-562 leukemia. In addition, the growth in the assay with MALME-3M melanoma is 104% (inactive); in the assay with MDA-MB-231 breast, 84.4% (inactive); in the assay with RXF 393 renal it was 101% (inactive); in the assay with SF-268 CNS, 98.7% (inactive); in the assay with SF-295 CNS, 106% (inactive); with SF-539 CNS, 96% (inactive). The growth in the assay on UACC-257 melanoma was 121% (inactive).
